# Most compounds without a hit are left out; they make up all but 3.5% or so of the library.
# MITF inh = inhibitors of human MITF. AlphaScreen MITF homodimerization, bead proximity signal. O75030. 650,000 tested, 0.91% active. inhibition, % at 2.6 µM; in the data active = inhibition above about 50%;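 note: 0% = vehicle wells with protein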
# FBW7 activator = human FBW7 E3 ligase activation, primary screen. Q969H0. AlphaScreen FBW7–phospho-cyclin E peptide binding, activator screen. normalized activity (activation), % at 26.1 µM. 650,000 tested, 0.13% active. AID 1259310; in the data active = normalized activity above about 1.9%;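 note: purified mutant Fbw7 with reduced substrate affinity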
# TEAD-YAP inh = TEAD-YAP interaction inhibition | inhibition, % at 9.12 µM | 640,000 tested, 1.4% active | HEK-TIYL cells, TEAD-Gal4/YAP UAS-luciferase luminescence; in the data active = inhibition above about 32%;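 note: 0% = median of test compound wells and 100% = reference inhibitor wells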
# GPR151 activ = activators of human GPR151; Q8TDV0; PathHunter beta-arrestin GPR151 cells, luminescence; activation, % at 11.2 µM; 650,000 tested, 1% active; AID 1508602; in the data active = activation above about 4.9%;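 note: 0% = median of compound wells and 100% = cells with positive control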
# GPR151 conf act = human GPR151 activation, confirmation screen | shares compounds with GPR151 activ | 6,700 tested, under 10 active | AID 1508609 | activation, % at 11.2 µM | GPR151 PathHunter beta-arrestin cells, luminescence, 90 min; % of EA-reagent control over plate median;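 active = mean percent activation across replicates above the confirmation screen cutoff of 4.91%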
# GPR119 counter = GPR119 activation, counter-screen for GPR151 activators | shares compounds with GPR151 activ | GPR119 PathHunter beta-arrestin cells, luminescence, 90 min; 0 = compound-well median, 100 = enzyme-acceptor control | activation, % at 11.2 µM | 6,700 tested, 0.3% active | AID 1508611;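 active = mean percent activation in the counterscreen above 29.09%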;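 note: counterscreen on off-target GPR119 to flag nonselective hits from the GPR151 activator screen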
# Target sequence (Q8TDV5 whole entry, looked up): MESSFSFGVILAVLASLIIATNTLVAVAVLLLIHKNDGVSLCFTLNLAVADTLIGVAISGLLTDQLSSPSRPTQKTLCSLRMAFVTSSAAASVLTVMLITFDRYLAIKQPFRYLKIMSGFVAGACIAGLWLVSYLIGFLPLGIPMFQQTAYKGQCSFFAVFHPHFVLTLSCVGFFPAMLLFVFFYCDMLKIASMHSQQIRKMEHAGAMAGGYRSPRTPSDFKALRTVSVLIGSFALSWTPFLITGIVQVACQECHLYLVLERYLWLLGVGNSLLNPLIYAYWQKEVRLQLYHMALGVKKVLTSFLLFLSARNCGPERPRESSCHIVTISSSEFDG
# Starred values were filed as active, the others as inactive; nt = no result given; ! = not confirmed by another sample.
SMILES,MITF inh,FBW7 activator,TEAD-YAP inh,GPR151 activ,GPR151 conf act,GPR119 counter
Cc1cc(=O)oc2cc(NC(=O)/C=C/c3ccccc3)ccc12,-10.1,-0.1,4.7,0.3,nt,nt
O=C(O)c1cc(=O)[nH]c2ccc(Cl)cc12,-15.3,0.1,-6.4,0.5,nt,nt
COc1cccc(NC(=O)c2ccc(F)c(S(=O)(=O)N(C)Cc3ccccc3)c2)c1,-6.0,0.0,-3.9,2.3,nt,nt
Cc1cccc(-c2noc(CCCC(=O)NC(C)C)n2)c1,7.9,0.3,-1.2,-2.1,nt,nt
COc1ccc(-c2ccc(C(=O)NCc3cccc(C(F)(F)F)c3)s2)cn1,-5.0,0.0,4.5,-1.1,nt,nt
Cc1ccc(S(=O)(=O)n2cc(-c3ccnc(N)c3)c3cc(Br)cnc32)cc1,nt,nt,nt,7.6*,-0.3,-2.0
CCOc1ccc(/C=N/NC(=O)c2ccc(F)cc2)cc1,12.8,0.5,-34.5,-1.9,nt,nt
CC1CCN(c2ccc(S(=O)(=O)NCCCN(C)C)cc2[N+](=O)[O-])CC1,12.9,-0.1,20.7,-0.1,nt,nt
Cc1c(C(=O)Nc2cccc(NC(=O)c3cccs3)c2)cccc1[N+](=O)[O-],-26.6,-0.2,-2.8,5.5*,-1.4,-7.8
CSc1nsc(SC)c1C(=O)N1CCN(S(=O)(=O)c2ccc(C)cc2)C1C (stereo unspecified),3.1,-0.3,2.9,5.0*,1.4,9.8
Fc1cc(-c2nc(Nc3cccc(Cn4cccn4)c3)ncc2F)cc(N2CCOCC2)c1,17.1,0.1,-5.9,-1.7,nt,nt
O=C(N/N=C/c1cccc([N+](=O)[O-])c1)c1cc(O)c(O)c(O)c1,14.9,-0.2,-10.1,5.7*,1.2,3.5
O=C(NCCCN1CCCC1)c1cc2c(s1)-c1ccccc1SC2,12.0,-0.2,-5.2,6.0*,-0.8,-17.1
C/C(=N\NC(=O)c1ccc(CN2c3cccc4cccc(c34)S2(=O)=O)cc1)c1ccco1,4.1,0.1,-1.6,1.5,nt,nt
Cc1csc(NC(=O)CSc2nnc(CSCc3ccc(F)cc3)n2C)n1,-9.6,0.2,14.6,5.1*,0.4,6.6
COc1ccccc1CNC(=O)c1ccc(CNc2c(N3CCCC3)c(=O)c2=O)cc1,10.1,0.2,4.9,4.9*,-1.0,-12.5
Cc1nnc(NC(=O)CN2CCC(O)(c3ccc(F)cc3)CC2)s1,-2.3,-0.1,1.5,6.8*,-0.2,6.2
COc1ccc(NS(=O)(=O)c2cc(C)ccc2OC)cc1OC,2.9,0.8,-0.3,-1.6,nt,nt
COCc1ccc(CN2CCCC(N(C)CCc3ccccc3)C2)o1 (stereo unspecified),5.9,-0.2,-7.8,5.1*,-0.9,-6.4
COc1ccccc1CNS(=O)(=O)c1ccc2c(c1)OCCN2C,15.7,-0.1,6.2,0.1,nt,nt
CC1CN(C(=O)c2ccccc2C(F)(F)F)CC(C)O1 (stereo unspecified),-9.3,0.4,2.7,8.0*,0.9,1.6
O=C(CC(=O)N/N=C/c1c(F)cccc1Cl)NCCc1ccccc1,-5.0,0.0,-0.3,5.6*,0.6,-0.4
CC1CCCC(C)N1c1nnc(NC(=O)Nc2ccc(F)cc2)s1 (stereo unspecified),4.0,0.2,-22.9,5.3*,-0.1,-11.7
CC(NS(=O)(=O)c1ccc(CCC(=O)NCc2ccccn2)cc1)c1ccccc1 (stereo unspecified),15.2,0.0,-5.5,0.4,nt,nt
Cc1ccccc1NC(=O)Cn1c(=O)n(Cc2ccccc2)c(=O)c2cccnc21,21.1,0.3,-3.8,2.4,nt,nt
SMILES,MITF inh,FBW7 activator,TEAD-YAP inh,GPR151 activ,GPR151 conf act,GPR119 counter
Cn1nc(CN)c2ccccc2c1=O,0.0,0.0,10.7,-2.9,nt,nt
Cc1cccc(NC(=O)C(=O)NC2CCCCC2)c1,0.2,0.1,-27.1,5.5*,-2.6,-20.9
O=C(NCc1ccccc1)c1ccc(CS(=O)c2ccc(Br)cc2)o1 (stereo unspecified),4.8,-0.1,7.3,-0.4,nt,nt
CC1CCc2c(sc(NC(=O)c3cc4ccccc4o3)c2C#N)C1 (stereo unspecified),-7.7,0.0,-19.2,1.5,nt,nt
O=C(/C=C/c1cccc(Cl)c1)Nc1ccncc1,0.6,0.0,-26.1,23.6*,0.3,-9.1
c1cncc(CSc2ccc(-c3cccnc3)nn2)c1,4.3,0.3,-18.6,7.0*,1.3,5.7
CCN(c1ccccc1)S(=O)(=O)c1cc(C(=O)Nc2ccc(Br)cc2)ccc1F,6.2,0.0,4.0,-0.4,nt,nt
O=C(Nc1cccc(-c2nc3ccccc3s2)c1)c1ccc(N2C(=O)CCC2=O)cc1,1.8,0.0,-1.9,7.4*,-0.8,1.6
O=C(CN1CCN(S(=O)(=O)c2ccc(Br)cc2)CC1)Nc1ccc(Cl)c(C(F)(F)F)c1,-5.0,0.0,10.8,5.8*,-1.2,-6.2
CCCCCn1c(SCC(=O)OCC)nc2cc(C(=O)NC3CCCCC3)ccc2c1=O,-7.5,-0.3,1.1,5.4*,-0.2,4.1
CCc1ccccc1-n1c(C)c(C)n2c3c(=O)n(CC(N)=O)c(=O)n(C)c3nc12,-5.2,0.8,-2.7,-0.2,nt,nt
COC(=O)C1=C(C)N(C)C(=O)NC1c1ccc(Br)cc1 (stereo unspecified),9.4,0.4,11.1,5.2*,-0.3,-4.1
O=C1OC(c2ccc(F)cc2)=N/C1=C\c1ccc(-c2ccc(I)cc2)o1,-1.4,-0.1,-0.9,6.0*,-0.1,-1.4
NC(=O)c1ccc(-n2c(CCC(=O)O)ccc2-c2ccc(F)cc2)cc1,10.5,0.1,-4.9,9.7*,-1.0,-10.7
COc1ccc(CCN(C)C2CCCN(Cc3ccncc3)C2)cc1OC (stereo unspecified),-13.8,0.1,3.3,9.1*,0.0,4.0
O=C(CN(Cc1ccccc1F)S(=O)(=O)c1ccc(Cl)cc1)NCCCO,5.0,-0.1,11.2,6.0*,0.9,7.8
CC1(C)CC(=O)C2=C(C1)N(c1ccc(Cl)cc1)C(N)=C(C#N)C2c1ccc2c(c1)OCO2 (stereo unspecified),-7.3,-0.1,-6.1,13.6*,-0.4,-2.7
COc1ccc(C)cc1N(CC(N)=O)S(C)(=O)=O,-2.6,0.2,1.6,7.7*,-0.3,-0.8
CCOc1ccc(N2C(=O)NC(=O)/C(=C\c3ccc(O)c(OC)c3)C2=O)cc1,14.1,0.2,3.1,0.6,nt,nt
Cc1ccccc1C1(CC(=O)N(C)C)CC(=O)N(Cc2ccncc2)C1=O (stereo unspecified),-6.3,0.0,3.8,2.3,nt,nt
COc1ccc(S(=O)(=O)NC(C)C(N)=O)cc1 (stereo unspecified),3.4,0.0,3.2,6.0*,-0.5,2.2
C/C=C/C(=O)N(CC)c1ccccc1C,8.0,0.1,-0.3,6.1*!,1.8,9.7
